Inconclusive results are not listed. The source made the active and inactive calls. Rule for the calls: active = hit-call score of the fitted dose curve at least 0.9, where 1 is the maximum; inconclusive = response in the unintended direction; inactive = score below 0.9.

This assay is described as follows: TOX21_p53_BLA_p5_viability: Viability Assessment in the Tox21 HCT-116 p53 Agonism Beta-lactamase Assay, Phase 5 (AID 2283600). In outline:
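Seeded cells (4000/well) settle 5 h before compound addition. Plates then incubate 16 h at 37C, receive FRET substrate for 2 h, and finally CellTiter-Glo, with luminescence measured after a 30 min room-temperature incubation.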
On to `CCCCCCCCCCCCC(=O)O`, for which the outcome was inactive. The same measure, in the same setting: the same measure for `Cc1ccc(NC(=O)N(C)C)cc1NC(=O)N(C)C`: “inactive”; for `OC[C@@H](O)[C@@H](O)CO`: “inactive”; for `NC(=O)CCCCC(N)=O`: “inactive”. On the same count and under the same terms, the same measure for `OCC(S)CS` (centres undefined): “inactive”; for `CC1CCCO1` (centres undefined): “inactive”; for `C=CC1=C(C(=O)O)N2C(=O)[C@@H](NC(=O)/C(=N\O)c3csc(N)n3)[C@H]2SC1` (stereo in doubt): “inactive”. Still for that read-out and setting: to `CC(=NO)C(C)=NO` belongs “inactive”; to `CN(C)CCCN1c2ccccc2Sc2ccc(C(F)(F)F)cc21`, “inactive”; to `O=C(O)CONC(=O)c1ccccc1`, “inactive”. As to `C[C@H](CCC(=O)O)[C@H]1CC[C@H]2[C@@H]3[C@H](O)C[C@@H]4C[C@H](O)CC[C@]4(C)[C@H]3C[C@H](O)[C@]12C`, the molecule was classed as inactive. The same measure, in the same setting: to `CCc1ncnc2cc(OC)c(OC)cc12` belongs “inactive”. Still for that read-out and setting: to `CC(C)n1nc(-c2cc3cc(O)ccc3[nH]2)c2c(N)ncnc21` belongs “inactive”. The same measure, in the same setting: to `CNCc1ccccc1` belongs “inactive”. On to `CC(C)[N+](C)(C)CC(O)COc1cccc2ccccc12` (centres undefined), for which the molecule was called inactive. The same measure, in the same setting: to `CC(=O)N1C[C@H](O)C[C@H]1C(=O)O` belongs “inactive”; to `NS(=O)(=O)c1cc(C2(O)NC(=O)c3ccccc32)ccc1Cl` (centres undefined), “inactive”; to `CC(C(=O)O)c1cccc(C(=O)c2ccccc2)c1` (centres undefined), “inactive”. The same measure, in the same setting: the same measure for `NCCOCCN`: “inactive”; for `C=C1CC2C3CCC4=CC(=O)C=C[C@]4(C)[C@@]3(F)[C@@H](O)C[C@]2(C)[C@@]1(O)C(=O)COC(C)=O` (some centres undefined): “inactive”. Still for that read-out and setting: to `CCOC(=O)[C@H](CCc1ccccc1)N[C@@H](C)C(=O)N1[C@H](C(=O)O)C[C@H]2CCCC[C@@H]21` belongs “inactive”; to `CC1CCCNC1` (centres undefined), “inactive”; to `O=C(O)c1c(Cl)c(Cl)c(Cl)c(Cl)c1-c1c2cc(I)c(=O)c(I)c-2oc2c(I)c(O)c(I)cc12`, “inactive”. As for `CC(=O)C=Cc1ccco1`, the result was inactive. For the molecule `O=C(/C=C/c1cccc(F)c1)NC1CC1`, the result was inactive. Still for that read-out and setting: to `CCOC(=O)[C@H](CCc1ccccc1)N[C@@H](C)C(=O)N1Cc2ccccc2C[C@H]1C(=O)O` belongs “inactive”. Same read-out and setting: to `CC(=O)O[C@H]1C[C@@H]2CC[C@@H]3[C@H](CC[C@@]4(C)[C@H]3C[C@H]([N+]3(C)CCCCC3)[C@@H]4OC(C)=O)[C@@]2(C)C[C@@H]1[N+]1(C)CCCCC1` belongs “inactive”.

Turning to `Cc1c(C)c2c(c(C)c1OC(=O)CCC(=O)OCCO)CCC(C)(CCCC(C)CCCC(C)CCCC(C)C)O2` (centres undefined), the half-maximal activity concentration (AC50) – broadly, the concentration giving half of the maximal activity seen – is 13.3 µM (active). Take `COc1ccc(OC)c(NC(=O)CC(C)=O)c1`: the molecule was classed as inactive. With `CC1=C(/C=C/C(C)=C/C=C/C(C)=C/C=C/C=C(C)/C=C/C=C(C)/C=C/C2=C(C)C[C@@H](O)CC2(C)C)C(C)(C)C[C@H](O)C1`, the concentration at half-maximal activity (AC50) is 43.2 µM (active).

For the molecule `CC(=O)c1ccc2c(c1)N(CCCN1CCC(CCO)CC1)c1ccccc1S2`, the molecule was classed as inactive. On to `Brc1ccccc1-c1ccccc1`, for which the call was inactive. As to `CNc1cc(OC)c(C(=O)N[C@H]2CCN(Cc3ccccc3)[C@H]2C)cc1Cl`, the call was inactive. Regarding `O=C1c2c(O)ccc([N+](=O)[O-])c2C(=O)c2c([N+](=O)[O-])ccc(O)c21`, the AC50 was 9.58 µM (active). Take `Cc1cc(CC(C)CC(C)(C)C)n(O)c(=O)c1` (centres undefined) (tested in a mixture with another compound): the AC50 is 41.8 µM (active). On to `CCN(CC)c1ccc(C(=C2C=CC(=[N+](CC)CC)C=C2)c2ccccc2)cc1`, for which the AC50 is 2.93 µM (active). Regarding `CCN(CC)CCOc1ccc(C(O)(Cc2ccc(Cl)cc2)c2ccc(C)cc2)cc1` (centres undefined), the result was inactive. Still for that read-out and setting: to `O=S(=O)(O)c1ccc2c(N=Nc3ccc(S(=O)(=O)O)c4ccccc34)c(O)c(S(=O)(=O)O)cc2c1` belongs “inactive”; to `CC(C)(C)CC(C)(C)c1cc(Cc2cc(C(C)(C)CC(C)(C)C)cc(-n3nc4ccccc4n3)c2O)c(O)c(-n2nc3ccccc3n2)c1`, “inactive”.
